About 4,300 (8.3%) of roughly 52,000 compounds were called active. This is one part of a sample in which actives are shown more often than they occur. Cut-off read from the data, not from the text of the source: active = survival mostly below about 52% (no sharp cut-off); inactive = mostly above about 56%.

The text below walks through data of PubChem BioAssay AID463173 (ICCB-Longwood Screening Facility, Harvard Medical School, 2010).

The subject of the experiment is DeltatarO mutant. Briefly: growth inhibition of S. aureus wild type versus tarO mutant, primary screen, teichoic acid synthesis inhibitors, RN4220, OD600 (AID 463173). As to conditions: OD600, 18 h, active compounds read low, screened at 18.75 µg/mL (by protocol).
For `COc1ccc(Nc2ncc(C(=O)Nc3cccc(OC)c3)c3ccccc23)cc1`, the survival is 106% (inactive).

Turning to `Cc1cccc(NC(=O)CSc2nc3c([nH]c4ccccc43)c(=O)n2-c2ccc(F)cc2)c1C`, the survival was 49% (inactive).

Regarding `COCCN1Cc2cc3cc4c(cc3nc2SC1=Nc1cccc(OC)c1)OCO4`, the survival is 87% (inactive).

As to `COc1ccc(CCNC(=O)CCn2c(=O)c3cccn3c3ccc(F)cc32)cc1OC`, the survival was 45% (active).

As for `COc1cc(NC(=O)c2cccc3c2C(=O)N(C2CCCCC2)C3)cc(OC)c1`, the survival was 90% (inactive).

Turning to `COc1ccc(S(=O)(=O)n2nc(C)c(S(=O)(=O)N3CCCCCC3)c2C)cc1C`, the survival was 81% (inactive).

Consider `CCOC(=O)c1c(S(=O)(=O)N2CCCC(C(=O)Nc3ccc(OCC)cc3)C2)c(C)n(C)c1C` (stereo unspecified), for which the survival is 99% (inactive).

With `Cc1ccc(NC(=O)Nc2csc3c2CCCC3)c(C)c1`, the survival was 63% (inactive).

For `COc1ccccc1NC(=O)c1sc2ncn(Cc3ccccc3Cl)c(=O)c2c1C`, the survival was 99% (inactive).

In the case of `Cc1nn(-c2ccccc2)c(Cl)c1C(N)=O`, the survival is 73% (inactive).

Take `COc1ccc(CN(C(=O)c2ccc(OCC(C)C)cc2)C2CCS(=O)(=O)C2)cc1` (stereo unspecified): the survival was 93% (inactive).

Take `COc1ccc(NC(=O)c2c(C)oc3ccc(O)c(CN4CCCC(C)C4)c23)cc1Cl` (stereo unspecified): the survival was 52% (active).

In the case of `CC(=O)Nc1ccc(-n2c(CCC(=O)O)ccc2-c2ccc(Br)cc2)cc1`, the survival is 45% (active).

As for `Cc1cn2c(=O)cc(COC(=O)COc3ccccc3C)nc2s1`, the survival is 76% (inactive).

Consider `Cc1ccc(CNC(=O)C2CCCCN2S(=O)(=O)c2ccc(F)cc2)cc1` (stereo unspecified), for which the survival is 84% (inactive).

For `Cc1ccc(NC(=O)/C(C#N)=C/c2ccc(-c3ccc(Cl)c(C(=O)O)c3)o2)cc1C`, the survival was 70% (inactive).

In the case of `O=C(CCSCc1cnn(-c2ccccc2)c1-n1cccc1)NCc1ccccc1Cl`, the survival was 54% (active).

`Cc1ccc(CNC(=O)c2c(C)oc3ncnc(N4CCOCC4)c23)cc1`: the survival was 17% (active).

Turning to `CC(=O)c1ccc(N2CCN(c3ccc(NC(=O)c4ccc(F)cc4)cc3C(=O)O)CC2)cc1`, the survival is 55% (inactive).

As for `Cn1c(/C(C#N)=C/C2CC=CCC2)nc2ccccc21` (stereo unspecified), the survival is 78% (inactive).

Turning to `CCCCN(CCCC)CCNC(=O)Cn1nc(CC)n2c(cc3sc(C)cc32)c1=O`, the survival was 85% (inactive).

As for `CCc1ccc(S(=O)(=O)Nc2ccc(-c3ccc(N4CCCCCC4)nn3)cc2)cc1`, the survival was 95% (inactive).

On to `COc1ccc(CNc2nc3c(c(=O)n(C)c(=O)n3C)n2Cc2ccccc2Cl)cc1`, for which the survival is 65% (inactive).

As for `CCN(C(=O)CSc1ncc(S(=O)(=O)c2ccc(C)c(Cl)c2)c(=O)[nH]1)c1cccc(C)c1`, the survival is 99% (inactive).

In the case of `COc1cccc(-c2nc(S(=O)(=O)c3ccccc3)c(N3CCCCC3)o2)c1`, the survival is 61% (inactive).

For `O=C(CCn1c(=O)c2cccn2c2cccnc21)N1CCN(c2cccc(Cl)c2)CC1`, the survival is 46% (active).

In the case of `O=C(NCc1cccnc1)C(=O)NCC(c1cccnc1)N1CCN(c2ccc(F)cc2)CC1` (stereo unspecified), the survival was 70% (inactive).

In the case of `COc1ccc(C(=O)NCC(c2cccnc2)N2CCN(c3ccccc3OC)CC2)cc1` (stereo unspecified), the survival was 77% (inactive).

In the case of `CCCOC(=O)c1cccc(Nc2nc(CCC)cc(=O)[nH]2)c1`, the survival was 10% (active).

For the compound `Fc1cccc(Cl)c1CNCCSc1nnnn1-c1ccccc1`, the survival is 79% (inactive).

`COc1ccc(-c2cc(C(=O)Oc3ccc(Cl)cc3)c3ccccc3n2)cc1`: the survival was 49% (active).

In the case of `CCC(C)NC(=O)c1ccc(Cn2c(=O)c3cccn3c3cccnc32)cc1` (stereo unspecified), the survival is 116% (inactive).

With `Cc1ccc(C)c(S(=O)(=O)c2nnn3c2nc(N2CCCCC2)c2sccc23)c1`, the survival is 60% (inactive).

`Cc1nn(C)c2c1c(C(F)(F)F)cc(=O)n2CC(=O)NCc1ccc(OC(C)C)cc1`: the survival was 90% (inactive).

As to `Cc1ccc(-c2cc(-c3coc4ccc(Cl)cc4c3=O)c3c(n2)-c2ccccc2OC3)cc1`, the survival was 77% (inactive).

Consider `O=C(NCc1ccco1)c1ccccc1`, for which the survival was 67% (inactive).

Regarding `Cc1ccc(C(c2sc3nc(-c4ccco4)nn3c2O)N2CCCCC2)cc1` (stereo unspecified), the survival was 93% (inactive).

With `COc1ccc(NC(=O)CCn2c(=O)c3cccn3c3cccnc32)c(OC)c1`, the survival is 103% (inactive).

In the case of `O=c1[nH]c(SCc2ccc(F)cc2)nc2c1CCCC2`, the survival is 63% (active).

For the compound `CN(C)c1ccc(NC(=O)CSc2nc(-c3ccco3)cc(C(F)(F)F)n2)cc1`, the survival is 65% (inactive).

In the case of `Cc1ccc(CCNC(=O)c2ccc(NC(=O)N3CC(C)Sc4ccccc43)cc2)cc1` (stereo unspecified), the survival is 73% (inactive).

Consider `O=C(CSc1nccn1C1CCCC1)Nc1ccc(C(F)(F)F)cc1`, for which the survival was 101% (inactive).

Turning to `O=C(NC1CCCCC1)/C(=N\O)c1ccccn1`, the survival is 97% (inactive).

Consider `COc1ccccc1Nc1c2c(nc3ccc(NC(=O)c4ccc(OC)c(OC)c4)cc13)CCCC2`, for which the survival was 59% (inactive).

For the compound `CCCC(CCC)C(=O)Nc1nnc2n1CCS2`, the survival is 82% (inactive).

In the case of `O=C(Nc1ccc2oc(-c3ccc(Br)cc3)nc2c1)c1cc2ccccc2o1`, the survival was 55% (inactive).

As for `CC(=O)Nc1ccc(NC(=O)CSc2nc3ccccc3nc2N2CCOCC2)cc1`, the survival is 83% (inactive).

Turning to `COc1cc(C2CC(=O)c3c([nH]c(C(=O)OCC4CCCCC4)c3C)C2)cc(OC)c1OC` (stereo unspecified), the survival was 82% (inactive).

For the compound `COc1ccc2nc(NC(=O)c3nc(SCc4cccc(C)c4)ncc3Cl)sc2c1`, the survival is 37% (active).

`CCOC(=O)c1cc(OC(=O)c2ccc(Cl)cc2)n(-c2ccccc2)n1`: the survival was 85% (active).

Take `COc1ccc(-c2cc(C(F)(F)F)nc(SCC(=O)N3CCC(C)CC3)n2)cc1`: the survival is 56% (inactive).

Consider `CCOC(=O)c1c(-c2ccccc2)csc1NC(=O)c1cc(-c2ccc(C)c(F)c2)on1`, for which the survival was 52% (active).

On to `N#Cc1ccc(-c2cccs2)nc1SCC(=O)Nc1cccc(C(F)(F)F)c1`, for which the survival is 48% (inactive).

Take `CCCS(=O)(=O)N1CCC(N2CCN(Cc3ccc(F)cc3)C(=O)C2=O)CC1`: the survival was 83% (inactive).

Consider `Cc1ccc(-c2noc(CN(C(=O)c3ccc(C(C)(C)C)cc3)C(C)C)n2)cc1`, for which the survival was -4% (active).

For the compound `CCOc1ccc(CNC(=O)CCc2c(C)nn(-c3ccc(N4CCOCC4)nn3)c2C)cc1`, the survival is 72% (inactive).
